{"source": "paper PMC4336329", "about": "(PLoS ONE, 2015)", "note": "Among all 310,000 compounds or so, about 14,000 (4.5%) showed an effect of 50% or more. The effect is printed as a negative number. The sample holds strong results, similar compounds and a random draw of the others, so the mix is not that of the screen.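 Further: peak tail current of the secondary pulse compared with the same well before compound.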"}
{"target": "human ether-à-go-go-related gene (hERG) potassium channel (human, UniProt Q12809)", "sequence (Q12809 whole entry, looked up)": "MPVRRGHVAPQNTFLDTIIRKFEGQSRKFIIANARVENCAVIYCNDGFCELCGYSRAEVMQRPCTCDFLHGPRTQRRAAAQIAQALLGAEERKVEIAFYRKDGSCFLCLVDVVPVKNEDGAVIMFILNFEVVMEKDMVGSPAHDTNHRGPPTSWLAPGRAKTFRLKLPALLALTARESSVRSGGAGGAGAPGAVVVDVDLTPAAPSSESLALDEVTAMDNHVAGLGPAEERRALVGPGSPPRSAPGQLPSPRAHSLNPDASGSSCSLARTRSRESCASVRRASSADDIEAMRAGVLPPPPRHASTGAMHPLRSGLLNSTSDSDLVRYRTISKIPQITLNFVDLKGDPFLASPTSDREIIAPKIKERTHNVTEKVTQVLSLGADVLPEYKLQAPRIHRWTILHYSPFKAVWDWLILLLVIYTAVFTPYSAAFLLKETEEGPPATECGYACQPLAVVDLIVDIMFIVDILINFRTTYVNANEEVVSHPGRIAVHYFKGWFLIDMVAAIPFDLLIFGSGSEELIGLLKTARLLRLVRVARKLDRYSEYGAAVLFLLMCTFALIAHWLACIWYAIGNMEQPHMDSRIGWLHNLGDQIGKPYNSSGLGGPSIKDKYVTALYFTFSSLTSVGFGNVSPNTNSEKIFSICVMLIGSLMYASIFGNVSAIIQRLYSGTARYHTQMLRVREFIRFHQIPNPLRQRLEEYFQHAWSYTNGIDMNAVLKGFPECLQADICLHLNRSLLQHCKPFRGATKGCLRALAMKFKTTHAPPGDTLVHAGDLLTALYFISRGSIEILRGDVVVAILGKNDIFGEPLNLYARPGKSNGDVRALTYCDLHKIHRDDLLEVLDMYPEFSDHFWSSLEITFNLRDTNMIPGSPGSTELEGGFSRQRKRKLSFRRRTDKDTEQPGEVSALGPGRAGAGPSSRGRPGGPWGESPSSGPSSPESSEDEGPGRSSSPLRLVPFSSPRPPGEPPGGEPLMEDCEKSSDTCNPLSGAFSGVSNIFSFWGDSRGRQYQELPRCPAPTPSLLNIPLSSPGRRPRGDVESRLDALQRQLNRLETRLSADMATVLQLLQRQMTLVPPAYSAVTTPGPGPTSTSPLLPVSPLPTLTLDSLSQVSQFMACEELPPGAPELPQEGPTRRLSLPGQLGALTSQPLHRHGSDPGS", "test": "primary screen, population patch clamp on CHO cells stably expressing hERG; higher = less effect of the substance", "units": {"hERG current change (%, negative = inhibition) at 10uM": "%"}}
{"smiles": "Cc1nn(-c2nc3ccccc3[nH]2)c(N)c1-c1ccccc1", "hERG current change (%, negative = inhibition) at 10uM": 0.295}
{"smiles": "COC(=O)C1=C(c2c(C)noc2C)C[C@@H]2CC[C@H]1N2C(=O)N1CCCCC1", "hERG current change (%, negative = inhibition) at 10uM": 17.1}
{"smiles": "O=C(NCCCN1CCOCC1)/C(=C/c1cccnc1)NC(=O)c1ccccc1", "hERG current change (%, negative = inhibition) at 10uM": -25}
{"smiles": "Cc1cccc(-n2nc([N+](=O)[O-])c(N3CCN(C(=O)c4ccco4)CC3)[n+]2[O-])c1", "hERG current change (%, negative = inhibition) at 10uM": -68.7}
{"smiles": "COc1ccccc1NC(=O)CSc1nc2sc3c(c2c(=O)n1-c1ccccc1)CCN(C)C3", "hERG current change (%, negative = inhibition) at 10uM": -26}
{"smiles": "Cn1cc(CN2CCN(CCO)CC2)c(-c2ccc(Oc3ccccc3)cc2)n1", "hERG current change (%, negative = inhibition) at 10uM": -32.3}
{"smiles": "NC(=O)CN1C2CCC1CC(NC(=O)C1CC1)C2", "note": "(stereo not drawn)", "hERG current change (%, negative = inhibition) at 10uM": 14.7}
{"smiles": "c1csc(-c2nc(NCCCN3CCOCC3)c3ccccc3n2)c1", "hERG current change (%, negative = inhibition) at 10uM": -50.7}
{"smiles": "CCN(CC)CCn1c(=S)[nH]c2ccccc2c1=O", "hERG current change (%, negative = inhibition) at 10uM": -25.6}
{"smiles": "O=C(c1cc(-c2ccc(Cl)cc2)n[nH]1)N1CCN(C(=O)c2ccco2)CC1", "hERG current change (%, negative = inhibition) at 10uM": -68.9}
{"smiles": "O=C(CCN1C(=O)C2C3C=CC(C3)C2C1=O)N1CCN(c2ccc(F)cc2)CC1", "note": "(stereo not drawn)", "hERG current change (%, negative = inhibition) at 10uM": -25.8}
{"smiles": "COC(=O)CSC1=C(C#N)C(c2ccc(Cl)cc2)C(C(=O)OC)C(=O)N1", "note": "(stereo not drawn)", "hERG current change (%, negative = inhibition) at 10uM": 0.571}
{"smiles": "CC(C)Cc1nc2oc3c(NCc4cccnc4)ncnc3c2c2c1CCC2", "hERG current change (%, negative = inhibition) at 10uM": -50.8}
{"smiles": "Cc1ccc(NC(=O)CSc2ccc3nnc(-c4ccccn4)n3n2)cc1", "hERG current change (%, negative = inhibition) at 10uM": -44.2}
{"smiles": "Cc1ccc(Nc2nc(COC(=O)C3CC3)cs2)cc1", "hERG current change (%, negative = inhibition) at 10uM": -13.1}
{"smiles": "O=C(CNC(=O)OCc1ccccc1)NCC(=O)Nc1ccc(Br)cc1C(=O)c1ccccc1", "hERG current change (%, negative = inhibition) at 10uM": -56}
{"smiles": "CN(CCO)C(=O)c1cccc2c1-c1ccccc1C2=O", "hERG current change (%, negative = inhibition) at 10uM": 4.12}
{"smiles": "Cc1ccc(NC(=O)CSc2ccc3nnc(-c4cccnc4)n3n2)cc1", "hERG current change (%, negative = inhibition) at 10uM": -53.1}
{"smiles": "O=C(N/N=C/C=C\\c1ccco1)c1cccnc1", "hERG current change (%, negative = inhibition) at 10uM": 8.4}
{"smiles": "CC(C)CCN1CCN(CCCn2cccn2)CC1CCO", "note": "(stereo not drawn)", "hERG current change (%, negative = inhibition) at 10uM": -6.72}
{"smiles": "CSc1ccccc1C(=O)N1CCCCC1", "hERG current change (%, negative = inhibition) at 10uM": -9.98}
{"smiles": "Cc1nnc(SCc2nc3ccccc3s2)n1-c1ccccc1", "hERG current change (%, negative = inhibition) at 10uM": 2.82}
{"smiles": "CCc1ccccc1N(CC(=O)N1CCN(c2ccccc2F)CC1)S(C)(=O)=O", "hERG current change (%, negative = inhibition) at 10uM": 0.701}
{"smiles": "CCCC(=O)N(CCN1CCOCC1)c1nc2c(OC)ccc(OC)c2s1.Cl", "hERG current change (%, negative = inhibition) at 10uM": -15.5}
